# FXN GAA850 act – activators of GAA850 frataxin (FXN) promoter. HEK293 lucGAA850 FXN promoter luciferase reporter, 24 h; percent of 10 µM SAHA response. activation, % at 6 µM. actives 0.56% (n = 360,000);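 active = activation above the average of all compounds screened plus 3 SD, cutoff fixed separately per campaign, cut at about 7.5% in these data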;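 note: 0% = DMSO wells and 100% = 10 µM SAHA wells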
# Wnt act – activators of Wnt/beta-catenin signaling; actives 1.2% (n = 300,000); activation, % at 9.35 µM; Wnt/beta-catenin reporter cell assay, activator, plate reader; AID 743398; in the data active = activation above about 30%, passing the limit was not always enough; inconclusive = no clear call, values can overlap the other calls;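 note: 0% = neutral control wells and 100% = positive control wells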
# MITF act – increases MITF-driven TRPM1 promoter luciferase signal; AID 588334; activation, % at 12.5 µM; actives 0.75% (n = 300,000); SK-MEL-5 TRPM1-promoter luciferase, 24 h; % of positive control, neutral wells = 0;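 active = mean activation of at least 80% with every replicate also reaching 80%; inconclusive = mean reaches 80% but some replicate falls short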;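 note: 0% = neutral control wells and 100% = parthenolide positive control wells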
# C2C12 statin – suppressors of simvastatin-induced myotoxicity in C2C12 myotubes; rescue of ATP level, % at 7.49 µM; ATP luminescence, 48 h; scaled: DMSO 0, geranylgeraniol control 100; actives 0.78% (n = 330,000);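 active = mean ATP rescue above about 67%, or every replicate alone reaching that limit, limit read from the data, passing the limit was not always enough; inconclusive = no clear call, values can overlap the other calls; inactive = mean under the limit and some replicate under it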;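 note: myotubes were challenged with 10 µM simvastatin during compound exposure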
# esBAF inh – blocks esBAF chromatin remodeling in mouse ES cells | AID 602393 | reporter increase, % at 12.5 µM | Bmi1-luciferase knock-in reporter, 24 h; 100% = twice the neutral-well signal | actives 2% (n = 350,000); in the data active = activation above about 40%; inconclusive = no clear call, values can overlap the other calls;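 note: 0% = median of the plate's neutral control wells and 100% = double that signal; a rise in the Bmi1 reporter signal indicates esBAF inhibition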
# Numbers without * were called inactive; ? = inconclusive; . = not tested or not shown. A selection: hits, their analogues and other compounds. The true share with any hit is near 3.3%.
SMILES,FXN GAA850 act,Wnt act,MITF act,C2C12 statin,esBAF inh
Nc1ncc(Br)cc1N=Cc1ccccc1,9.9*,3,62,.,.
Cc1cc2ncn(C(=O)N3CCC(C)CC3)c2cc1C,7,.,48,-3,54*
Cc1cc(C)c(NC(=O)COC(=O)C2=COCCO2)c(C)c1,-1,2,.,0,-5
C/C=C/c1cnc2c(c1)C(=O)N([C@H](C)CO)C[C@@H](C)[C@H](CN(C)Cc1ccc(F)cc1)O2,.,.,.,16,-3
C[C@@H]1CCCCO[C@H](CN(C)Cc2ccc(Cl)c(Cl)c2)[C@H](C)CN([C@@H](C)CO)C(=O)c2cc(NS(=O)(=O)c3cn(C)cn3)ccc2O1,.,.,.,.,3
CCc1nnc(NC(=O)c2sc3nc4cc(C)ccc4cc3c2N)s1,-1,.,.,-1,49*
C[C@@H]1CN([C@H](C)CO)C(=O)c2cc(NC(=O)CCCN(C)C)ccc2O[C@@H]1CN(C)Cc1ccc(C(F)(F)F)cc1,.,.,.,23,-1
CCCCCn1nc(C)c(/C=N/NC(=O)c2ccoc2C)c1C,6,.,51,-14,62*
COc1cc(-c2nc3ccc(C)cn3c2NCc2ccccc2)ccc1-c1cccc(Cl)c1,0,-2,19,-2,-5
C[C@@H]1CN([C@H](C)CO)C(=O)c2cccc(NC(=O)Nc3ccc(F)cc3)c2O[C@@H]1CN(C)S(=O)(=O)c1cn(C)cn1,.,.,.,-5,8
CCSc1nnc2c(n1)[nH]c1c(C)cccc12,4,.,31,-31,89*
Cc1ccc(C)c(N2CCN(C(=O)c3ccccc3Br)CC2)c1,1,.,3,-11,3
COc1ccc(-c2csc(Nc3cccnc3)n2)cc1,3,.,42,.,.
O=C(O)CC(C(=O)O)n1nc(-c2ccccc2)cc1-c1ccccc1 (stereo not given),7,.,3,-9,58*
O=C(C[C@@H]1CC[C@@H]2[C@H](COC[C@@H](O)CN2Cc2cc(F)ccc2F)O1)NCc1ccc(Cl)cc1,.,.,.,1,-1
Oc1ccccc1-c1cc(-c2ccc(F)cc2)n[nH]1,6,53*,36,11,-6
Cc1ccc2nc(N/N=C/c3ccccc3F)nc(-c3ccccc3)c2c1,1,2,15,.,.
Cc1noc(C)c1S(=O)(=O)N(C)C[C@@H]1Oc2ccc(NC(=O)Nc3ccccc3)cc2CC(=O)N([C@@H](C)CO)C[C@@H]1C,.,.,.,-29,11
O=C(O)c1ccc(Nc2nc(-c3cccnc3)cs2)cc1,4,26,17,8,?
N#C/C(=N\Nc1ccccc1[N+](=O)[O-])C(=N)N1CCCCC1,3,54*,57,-15,51*
O=C(CNC(=O)c1cn2ccccc2n1)Nc1ccc(F)c(F)c1,4,35*,78,.,.
CCc1ccc(NC(=S)N2CCCC2)cc1,2,21,41,-1,49*
Cc1ccc(NC(=O)c2ccc3c(c2)CCN3S(C)(=O)=O)cc1,1,45*,.,-8,66*
CC(=O)Nc1sc2c(c1-c1nc3ccccc3s1)CN(C(C)C)CC2,23*,58*,-62,-217,-82
COc1cc(OC)c(C(=O)NCC(c2cccs2)N(C)C)cc1OC (stereo not given),-1,.,14,.,.
SMILES,FXN GAA850 act,Wnt act,MITF act,C2C12 statin,esBAF inh
O=C(O)c1ccc(C=NN2CCCCCC2)cc1,3,3,26,-5,47*
COc1cccc(-c2ccc3c(c2)[C@H]2[C@H](CCN2C(=O)NC2CCCC2)[C@H](CO)N3C)c1,.,.,.,14,16
O=C(CCNC(=O)c1ccco1)Nc1nc2ccccc2s1,3,26,26,-1,37
N#C/C(=C\Nc1ccc2c(c1)OCCO2)c1nc2ccccc2[nH]1,0,.,77,-24,44*
Cc1c(NC(=O)C(C#N)=C2CCCCC2)c(=O)n(-c2ccccc2)n1C,0,0,.,106*,-14
COc1ccc(-c2ccc([C@@H]3[C@@H](CO)N4CCCCN(C(=O)c5ccc6c(c5)OCO6)C[C@@H]34)cc2)cc1,.,.,.,-1,3
CCOc1ccc(-c2cn(-c3ccc(OC)cc3)c(SC)n2)cc1,7,.,?,-9,65*
COc1ccc(NC(=O)c2ccc(N3CCOCC3)nc2)cc1,-1,2,8,-21,2
CCOc1ccc(CCNC(=O)c2ccc3ccccc3n2)cc1OCC,7,7,-2,-20,57*
Cc1ccc(N2CSC3=C(C#N)C(c4cccs4)CC(=O)N3C2)cc1 (stereo not given),1,-3,10,-4,54*
CCSc1nnc(NC(=O)C(C)(C)C)s1,3,20,50,22,51*
CCC(=O)Nc1ccc2c(c1)C(=O)N(C)C[C@@H](OC)[C@H](C)CN(C(=O)CN1CCOCC1)[C@H](C)CO2,.,.,.,-13,-2
Cc1ccccc1Nc1cc(C)c2c(O)cccc2n1,2,6,36,-2,9
CCOC(=O)c1cc(-c2ccccc2)nn1Cc1cc(C)no1,5,12,87*,5,36
S=C(NN=C(C1CC1)C1CC1)Nc1ccccc1,1,-2,30,142*,32
Cc1cc(OCC(F)(F)C(F)(F)C(F)(F)C(F)F)nc(N)n1,0,29,.,-26,50*
c1ccc(-c2cc(N3CCCCC3)ncn2)cc1,2,-1,86*,.,44*
C[C@@H]1CN([C@@H](C)CO)C(=O)c2cc(C#CC3CC3)cnc2O[C@@H]1CN(C)C(=O)c1ccncc1,.,.,.,15,.
O=C(C[C@H]1CC[C@H](NC(=O)CCN2CCCCC2)[C@H](CO)O1)Nc1nccs1,.,.,.,2,-3
COc1cccc(C(=O)N2CCN(C(=O)c3cccc4ccccc34)CC2)c1OC,-2,.,-6,0,6
O=C1C(=Cc2ccc(Br)o2)C(=O)c2ccccc21,5,.,13,2,64*
O=C(C[C@@H]1C[C@H]2c3cc(NC(=O)NC4CCCCC4)ccc3O[C@H]2[C@H](CO)O1)NCc1cccnc1,.,.,.,-6,6
O=C(Nc1ccc(Nc2ccccc2)cc1)c1ccc(Cl)cc1Cl,-2,-1,.,.,.
O=C(C[C@H]1C[C@@H]2c3cc(NC(=O)Nc4ccccc4)ccc3O[C@@H]2[C@H](CO)O1)NCC1CC1,.,.,.,1,3
Cc1cccc2c1-c1sc(C(=O)Nc3cccnc3)cc1CO2,2,-1,64,-9,50*
Cc1ccc(NC(=S)NC(=O)c2ccc(Br)o2)c(C)c1,5,9,88*,.,.
CCC(=O)Nc1ccc(NC(=O)c2ccccc2Cl)nc1,2,.,18,-19,-13
C[C@H](CO)N1C[C@H](C)[C@H](CN(C)Cc2ccncc2)Oc2cc(C#CC3CC3)ccc2S1(=O)=O,.,.,.,12,-2
Cc1ccc(Sc2cc(NCCCO)c([N+](=O)[O-])c3nonc23)cc1,2,-3,-12,102*,-17
CCN(CC)C(=O)c1ccc(COc2ccccc2Br)o1,2,.,25,-7,73*

# Screening data as filed in PubChem BioAssay.
